Among the data in article PMC7862700, “An all-to-all approach to the identification of sequence-specific readers for epigenetic DNA modifications on cytosine” are binding signal values, retold here.

Experiment in all cases: DAPPL (digital affinity profiling via proximity ligation, sequencing); 10 mM Tris-HCl pH 7.5, 50 mM NaCl, 1 mM DTT, 4% glycerol, room temperature, 30 min; GST-TFs on glutathione beads, 16-mer random dsDNA library, 0.1% formaldehyde crosslink after washing; high values mean tight binding
Settings in all cases: protein: recombinant; tags: N-terminal GST; dsDNA, one strand shown

One experiment addresses T1, ERF (Homo sapiens, UniProt P50548 1-548).
T1 sequence: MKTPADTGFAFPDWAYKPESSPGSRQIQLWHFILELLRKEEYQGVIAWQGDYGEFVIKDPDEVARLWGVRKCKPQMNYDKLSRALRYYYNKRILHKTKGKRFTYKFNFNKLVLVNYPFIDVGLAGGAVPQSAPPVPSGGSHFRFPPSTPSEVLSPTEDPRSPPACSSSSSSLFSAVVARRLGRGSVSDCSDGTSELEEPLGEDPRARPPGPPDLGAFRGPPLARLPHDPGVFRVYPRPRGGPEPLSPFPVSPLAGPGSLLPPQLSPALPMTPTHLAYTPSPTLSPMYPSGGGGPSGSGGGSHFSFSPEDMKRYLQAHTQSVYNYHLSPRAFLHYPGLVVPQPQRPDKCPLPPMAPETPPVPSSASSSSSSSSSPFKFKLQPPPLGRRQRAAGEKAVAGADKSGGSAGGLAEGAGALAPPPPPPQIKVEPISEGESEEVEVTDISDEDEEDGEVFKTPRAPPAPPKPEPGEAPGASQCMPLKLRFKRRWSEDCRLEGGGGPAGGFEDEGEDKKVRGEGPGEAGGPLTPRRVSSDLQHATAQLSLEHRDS
The method, boiled down: (§1)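 Binding signal is each hexamer's read frequency for a factor divided by its frequency in the tag-only sample. The factors were GST-fused human transcription factors from yeast, captured on glutathione beads, DNA-barcoded and pooled with that sample. Pools were incubated with 200 nmole of a random double-stranded 16-mer DNA library in Tris/NaCl/DTT/glycerol buffer at room temperature for 30 min, then washed, crosslinked with 0.1% formaldehyde, proximity-ligated with BsaI/T4 ligase (1 h, 37 °C), PCR-amplified and sequenced on an Illumina NextSeq500.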

The next experiment concerns the target T2, ETV3L (Homo sapiens, UniProt Q6ZN32 1-361).
T2 sequence: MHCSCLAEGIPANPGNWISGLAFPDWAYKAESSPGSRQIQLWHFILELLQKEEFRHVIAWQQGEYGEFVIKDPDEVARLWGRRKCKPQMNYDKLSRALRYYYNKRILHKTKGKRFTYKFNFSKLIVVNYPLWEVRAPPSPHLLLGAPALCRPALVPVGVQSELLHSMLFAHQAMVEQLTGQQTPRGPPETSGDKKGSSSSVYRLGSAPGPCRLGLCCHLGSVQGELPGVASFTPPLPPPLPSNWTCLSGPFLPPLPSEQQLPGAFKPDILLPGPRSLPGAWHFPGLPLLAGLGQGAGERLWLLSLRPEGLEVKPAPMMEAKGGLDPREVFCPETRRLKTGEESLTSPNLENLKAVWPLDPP
The method in brief:
as §1

The target of another experiment is T3, ETS2 (Homo sapiens, UniProt P15036 1-469).
T3 sequence: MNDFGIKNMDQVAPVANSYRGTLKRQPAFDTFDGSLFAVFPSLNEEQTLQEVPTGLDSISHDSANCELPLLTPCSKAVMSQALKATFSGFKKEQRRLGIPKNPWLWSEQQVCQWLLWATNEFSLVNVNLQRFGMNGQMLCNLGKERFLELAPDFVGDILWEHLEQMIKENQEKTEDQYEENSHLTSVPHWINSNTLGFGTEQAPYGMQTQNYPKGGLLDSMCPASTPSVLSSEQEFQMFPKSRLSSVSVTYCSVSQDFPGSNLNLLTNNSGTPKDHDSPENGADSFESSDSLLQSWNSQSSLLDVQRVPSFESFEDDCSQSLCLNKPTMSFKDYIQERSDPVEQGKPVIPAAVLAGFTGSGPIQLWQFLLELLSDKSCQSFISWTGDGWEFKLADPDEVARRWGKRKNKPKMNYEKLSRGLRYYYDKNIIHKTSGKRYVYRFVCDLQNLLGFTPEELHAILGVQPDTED
The method in brief:
as §1

In another experiment the target is T4, SPDEF (Homo sapiens, UniProt O95238 1-335).
T4 sequence: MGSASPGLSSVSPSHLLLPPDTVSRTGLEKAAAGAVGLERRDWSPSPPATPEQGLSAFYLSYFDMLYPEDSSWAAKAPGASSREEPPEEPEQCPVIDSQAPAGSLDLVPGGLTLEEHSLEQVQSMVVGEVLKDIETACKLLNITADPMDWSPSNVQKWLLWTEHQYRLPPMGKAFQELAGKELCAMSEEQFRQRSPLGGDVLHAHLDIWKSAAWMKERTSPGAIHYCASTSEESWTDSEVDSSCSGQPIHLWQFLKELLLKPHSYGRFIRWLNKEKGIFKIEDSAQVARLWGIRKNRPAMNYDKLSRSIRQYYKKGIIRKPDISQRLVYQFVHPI
The method in brief:
as §1

For the next experiment, the target named is T5, ETV7 (Homo sapiens, UniProt Q9Y603 1-341).
T5 sequence: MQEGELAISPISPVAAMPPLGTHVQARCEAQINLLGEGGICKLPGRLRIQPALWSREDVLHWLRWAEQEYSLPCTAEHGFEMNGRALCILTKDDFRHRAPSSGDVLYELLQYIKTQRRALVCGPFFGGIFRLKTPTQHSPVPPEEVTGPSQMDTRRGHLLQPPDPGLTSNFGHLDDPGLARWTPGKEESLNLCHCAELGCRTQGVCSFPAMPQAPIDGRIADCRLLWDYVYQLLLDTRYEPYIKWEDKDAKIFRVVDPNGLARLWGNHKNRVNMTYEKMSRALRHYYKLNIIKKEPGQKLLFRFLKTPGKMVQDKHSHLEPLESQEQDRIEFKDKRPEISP
The method, boiled down: as §1

Another experiment concerns the target T6, ELF5 (Homo sapiens, UniProt Q9UKW6-2 1-255).
T6 sequence: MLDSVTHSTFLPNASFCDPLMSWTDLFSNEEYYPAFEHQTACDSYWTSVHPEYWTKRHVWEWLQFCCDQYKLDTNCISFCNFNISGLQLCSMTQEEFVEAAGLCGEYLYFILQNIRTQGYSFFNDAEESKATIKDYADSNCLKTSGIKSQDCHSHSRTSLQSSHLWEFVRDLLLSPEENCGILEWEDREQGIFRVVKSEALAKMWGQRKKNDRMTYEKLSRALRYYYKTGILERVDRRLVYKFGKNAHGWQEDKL
The method in brief: as §1

The target in another experiment is T7, ETV3 (Homo sapiens, UniProt P41162-2 1-143).
T7 sequence: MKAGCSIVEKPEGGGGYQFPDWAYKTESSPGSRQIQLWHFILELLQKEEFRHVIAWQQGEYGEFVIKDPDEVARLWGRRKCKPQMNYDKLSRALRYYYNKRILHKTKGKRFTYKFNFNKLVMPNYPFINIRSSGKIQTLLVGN
The method in brief:
as §1

Another experiment has as its target ETV6 (Homo sapiens, UniProt P41212 1-452). The method, boiled down:
as §1

Sequence of ETV6 (P41212 whole entry): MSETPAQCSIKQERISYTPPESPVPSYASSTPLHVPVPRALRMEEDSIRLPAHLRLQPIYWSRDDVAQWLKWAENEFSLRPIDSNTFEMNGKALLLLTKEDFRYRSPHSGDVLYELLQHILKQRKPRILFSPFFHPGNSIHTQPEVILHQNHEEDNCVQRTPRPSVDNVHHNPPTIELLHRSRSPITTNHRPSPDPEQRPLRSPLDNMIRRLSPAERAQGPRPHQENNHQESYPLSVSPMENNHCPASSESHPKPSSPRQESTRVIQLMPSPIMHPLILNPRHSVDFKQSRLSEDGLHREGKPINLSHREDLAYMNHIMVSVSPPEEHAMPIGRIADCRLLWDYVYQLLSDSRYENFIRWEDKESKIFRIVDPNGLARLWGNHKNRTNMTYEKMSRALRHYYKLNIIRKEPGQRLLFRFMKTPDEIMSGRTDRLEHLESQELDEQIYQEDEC

As to AACTTG, the binding signal is 1.18 fold enrichment (6-mer frequency, TF over GST control) with ERF; 1.17 fold enrichment (6-mer frequency, TF over GST control) with ETV3L; 1.18 fold enrichment (6-mer frequency, TF over GST control) in the experiment with ETS2; 1.14 fold enrichment (6-mer frequency, TF over GST control) in the experiment with SPDEF; 1.08 fold enrichment (6-mer frequency, TF over GST control) with ETV7; 1.06 fold enrichment (6-mer frequency, TF over GST control) with ELF5. Besides, the binding signal with ETV3 was 1.28 fold enrichment (6-mer frequency, TF over GST control); with ETV6 it was 1.09 fold enrichment (6-mer frequency, TF over GST control).
As for CGCCGC, the binding signal with ERF was 1.2 fold enrichment (6-mer frequency, TF over GST control); with ETV3L, 1.18 fold enrichment (6-mer frequency, TF over GST control); with ETS2 it was 1.2 fold enrichment (6-mer frequency, TF over GST control); in the experiment with SPDEF, 1.08 fold enrichment (6-mer frequency, TF over GST control); in the experiment with ETV7, 1.11 fold enrichment (6-mer frequency, TF over GST control); with ELF5, 1.08 fold enrichment (6-mer frequency, TF over GST control). In addition, the binding signal with ETV3 is 1.09 fold enrichment (6-mer frequency, TF over GST control); with ETV6 it was 1.21 fold enrichment (6-mer frequency, TF over GST control).
AACACC: the binding signal with ERF was 1.15 fold enrichment (6-mer frequency, TF over GST control); with ETV3L it was 1.15 fold enrichment (6-mer frequency, TF over GST control); with ETS2 it was 1.13 fold enrichment (6-mer frequency, TF over GST control); with SPDEF it was 1.15 fold enrichment (6-mer frequency, TF over GST control); in the experiment with ETV7, 1.13 fold enrichment (6-mer frequency, TF over GST control); with ELF5 it was 1.09 fold enrichment (6-mer frequency, TF over GST control). The binding signal was 1.13 fold enrichment (6-mer frequency, TF over GST control) with ETV3 and 1.06 fold enrichment (6-mer frequency, TF over GST control) with ETV6.
For the sequence CGTTAT, the binding signal with ERF was 1.17 fold enrichment (6-mer frequency, TF over GST control); with ETV3L, 1.2 fold enrichment (6-mer frequency, TF over GST control); with ETS2, 1.15 fold enrichment (6-mer frequency, TF over GST control); in the experiment with SPDEF, 1.08 fold enrichment (6-mer frequency, TF over GST control); with ETV7 it was 1.21 fold enrichment (6-mer frequency, TF over GST control); with ELF5, 1.05 fold enrichment (6-mer frequency, TF over GST control). The binding signal with ETV3 was 1.18 fold enrichment (6-mer frequency, TF over GST control); with ETV6 it was 1.09 fold enrichment (6-mer frequency, TF over GST control).
For TTTACC, the binding signal in the experiment with ERF is 1.21 fold enrichment (6-mer frequency, TF over GST control); with ETV3L, 1.1 fold enrichment (6-mer frequency, TF over GST control); with ETS2 it was 1.28 fold enrichment (6-mer frequency, TF over GST control); with SPDEF, 1.26 fold enrichment (6-mer frequency, TF over GST control); with ETV7 it was 1.45 fold enrichment (6-mer frequency, TF over GST control); in the experiment with ELF5, 1.2 fold enrichment (6-mer frequency, TF over GST control). In addition, the binding signal with ETV3 was 1.36 fold enrichment (6-mer frequency, TF over GST control); in the experiment with ETV6, 1.26 fold enrichment (6-mer frequency, TF over GST control).
For ACAACC, the binding signal in the experiment with ERF was 1.19 fold enrichment (6-mer frequency, TF over GST control); with ETV3L it was 1.17 fold enrichment (6-mer frequency, TF over GST control); with ETS2 it was 1.26 fold enrichment (6-mer frequency, TF over GST control); in the experiment with SPDEF, 1.28 fold enrichment (6-mer frequency, TF over GST control); with ETV7, 1.18 fold enrichment (6-mer frequency, TF over GST control); in the experiment with ELF5, 1.22 fold enrichment (6-mer frequency, TF over GST control). In addition, the binding signal in the experiment with ETV3 is 1.29 fold enrichment (6-mer frequency, TF over GST control); in the experiment with ETV6, 1.28 fold enrichment (6-mer frequency, TF over GST control).
Turning to GCACAA, the binding signal with ERF is 1.16 fold enrichment (6-mer frequency, TF over GST control); in the experiment with ETV3L it was 1.08 fold enrichment (6-mer frequency, TF over GST control); in the experiment with ETS2, 1.12 fold enrichment (6-mer frequency, TF over GST control); with SPDEF, 1.05 fold enrichment (6-mer frequency, TF over GST control); with ETV7, 1.09 fold enrichment (6-mer frequency, TF over GST control); in the experiment with ELF5, 1.1 fold enrichment (6-mer frequency, TF over GST control). The binding signal with ETV3 is 1.14 fold enrichment (6-mer frequency, TF over GST control); with ETV6, 1.11 fold enrichment (6-mer frequency, TF over GST control).
Consider TAAATC, for which the binding signal was 1.24 fold enrichment (6-mer frequency, TF over GST control) with ERF; 1.29 fold enrichment (6-mer frequency, TF over GST control) in the experiment with ETV3L; 1.33 fold enrichment (6-mer frequency, TF over GST control) with ETS2; 1.33 fold enrichment (6-mer frequency, TF over GST control) with SPDEF; 1.22 fold enrichment (6-mer frequency, TF over GST control) with ETV7; 1.15 fold enrichment (6-mer frequency, TF over GST control) in the experiment with ELF5. Also, the binding signal in the experiment with ETV3 was 1.18 fold enrichment (6-mer frequency, TF over GST control); with ETV6, 1.29 fold enrichment (6-mer frequency, TF over GST control).
